# Measurements reported in PubChem BioAssay (EPA / NIEHS).
# Activity calls are given as the source filed them. Rule for the calls: active = hit-call score of the fitted dose curve at least 0.9, where 1 is the maximum; inactive = score below 0.9.
# Molecular target: Cytochrome P450 2C18 (Homo sapiens) (UniProt P33260)
# Assay: NVS_ADME_hCYP2C18: NovaScreen (NVS) CYP450-related Enzyme Activity (ADME) Assay for human CYP2C18 (AID 2283103)
# Method: NVS_ADME_hCYP2C18 is a biochemical, single-readout assay that uses extracted gene-proteins in a cell-free assay. Measurements were taken 0.5 hour after chemical dosing in a 96-well plate.NVS_ADME_hCYP2C18 is one of one assay component(s) measured or calculated from the NVS_ADME_hCYP2C18 assay. It is designed to make measurements of enzyme activity, a form of enzyme reporter, as detected with fluorescence intensity signals by Fluorescence technology.Data from the assay component NVS_ADME_hCYP2C18 was analyzed into 1 assay endpoint. This assay endpoint, NVS_ADME_hCYP2C18, was analyzed in the positive analysis fitting direction relative to Acetonitrile as the negative control and baseline of activity. Using a type of enzyme reporter, loss-of-signal activity can be used to understand changes in the enzymatic activity as they relate to the gene CYP2C18. Furthermore, this assay endpoint can be referred to as a primary readout, because this assay has produced multiple assay endpoints where this one serves a enzymatic activity function. To generalize the intended target to other relatable targets, this assay endpoint is annotated to the cyp intended target family, where the subfamily is xenobiotic metabolism.
# Binding assays used specific radioligands (tritiated, iodinated) with non-radioactive competitive displacement ligands in agonist or antagonist protocols (as indicated) and various reference compounds and inhibitors to titrate specific binding to receptors and transporters. Most enzyme assays (CYPs, kinases, phosphatases, proteases, HDACs) used recombinant protein and specific substrates (fluorescence mostly, some colorimetric and radioactive) and inhibitors, followed by a biochemical separation of substrate and product. All assays for the biochemical HTS were initially run in duplicate at a single concentration (10 uM for CYP450 assays and 25 uM for all others). Assay-chemical combinations meeting a pre-defined threshold (e.g., 30% inhibition and other criteria defined below) were then run in singleton concentration-response format with maximum concentration of 20 uM for CYPs and 50 uM for all others. Each assay was run with positive and negative controls, and concurrent controls on every plate. The follow-up (secondary) screen tested active chemical-pairs in concentration series, as well as a few additional assays not tested in the primary screen, some selected negative inactives, and several cases re-run in the concentration series for confirmatory purposes.
# Chain of Cytochrome P450 2C18 (Homo sapiens) (P33260 whole entry, looked up): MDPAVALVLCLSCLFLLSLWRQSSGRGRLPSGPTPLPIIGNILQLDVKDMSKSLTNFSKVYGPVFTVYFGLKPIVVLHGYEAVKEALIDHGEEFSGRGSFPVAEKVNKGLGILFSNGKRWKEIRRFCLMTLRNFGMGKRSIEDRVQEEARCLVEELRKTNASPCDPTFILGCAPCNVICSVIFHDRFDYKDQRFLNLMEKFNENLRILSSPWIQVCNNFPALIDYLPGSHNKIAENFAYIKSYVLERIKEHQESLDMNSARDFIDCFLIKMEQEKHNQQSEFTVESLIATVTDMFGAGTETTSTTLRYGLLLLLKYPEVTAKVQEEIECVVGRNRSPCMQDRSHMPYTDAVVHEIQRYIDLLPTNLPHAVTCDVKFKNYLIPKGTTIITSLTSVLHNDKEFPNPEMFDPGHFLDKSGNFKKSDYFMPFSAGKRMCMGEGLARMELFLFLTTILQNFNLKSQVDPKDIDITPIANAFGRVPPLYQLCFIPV
Structure (SMILES),AC50,outcome
CC(C)(C)C(O)C(Oc1ccc(Cl)cc1)n1cncn1 (configuration not stated),7.93 µM (active),
COP(=S)(OC)Oc1ccc([N+](=O)[O-])cc1,2.7 µM (active),
CCOC1Oc2ccc(OS(C)(=O)=O)cc2C1(C)C (configuration not stated),5.65 µM (active),
CC(C)(C)C(O)/C(=C\c1ccc(Cl)cc1Cl)n1cncn1 (configuration not stated),0.0386 µM (active),
Oc1ccc(Cl)cc1Cc1ccccc1,6.87 µM (active),
CC[C@H](C)[C@H]1O[C@]2(C=C[C@@H]1C)C[C@@H]1C[C@@H](C/C=C(\C)[C@@H](O[C@H]3C[C@H](OC)[C@@H](O[C@H]4C[C@H](OC)[C@@H](O)[C@H](C)O4)[C@H](C)O3)[C@@H](C)/C=C/C=C3\CO[C@@H]4[C@H](O)C(C)=C[C@@H](C(=O)O1)[C@]34O)O2 (tested in a mixture with another compound),5.02 µM (active),
COc1nn(CSP(=S)(OC)OC)c(=O)s1,3.67 µM (active),
O=C(O)C(F)(F)C(F)(F)C(F)(F)C(F)(F)C(F)(F)C(F)(F)C(F)(F)F,,inactive
CC(C)N(C(=O)COc1nnc(C(F)(F)F)s1)c1ccc(F)cc1,5.82 µM (active),
O=S(=O)(O)C(F)(F)C(F)(F)C(F)(F)C(F)(F)C(F)(F)C(F)(F)C(F)(F)C(F)(F)F,0.875 µM (active),
CN1CSC(=S)N(C)C1,4.32 µM (active),
CCCN(CCOc1c(Cl)cc(Cl)cc1Cl)C(=O)n1ccnc1,0.588 µM (active),
